Structures are written as SMILES. Structures can show the parent of a compound that is named as a salt.

The test concerns Saccharomyces cerevisiae BY4741 SeMeCo community. Nature of the test: z-score of subpopulation abundance vs DMSO median, subpopulation auxotrophic for H; higher = larger share of this subpopulation than in DMSO controls. As to conditions: 10 µM; 24 h; SM minimal medium; subpopulation (auxotrophy): H. On the procedure:
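Fluorescent four-plasmid SeMeCo (self-establishing metabolically cooperating S. cerevisiae BY4741 community; plasmids pH-mRuby2, pL-mWasabi, pU-eCFP, pM-TagRFP657) was grown 24 h in minimal SM medium with each Selleck FDA-approved drug at 10 µM in 384-well plates. Cells were fixed and imaged by high-content confocal microscopy. For each auxotrophic subpopulation (and the prototroph), a z-score gives the deviation from the DMSO vehicle-control population median.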
As to `CN(C)[C@@H]1C(=O)C(C(N)=O)=C(O)[C@@]2(O)C(=O)C3=C(O)c4c(O)cccc4[C@@](C)(O)[C@H]3C[C@@H]12` [Tetracycline HCl], the “z-score of subpopulation abundance” value was determined as 1.08.

Turning to `CCCN1C[C@H](CSC)C[C@@H]2c3cccc4[nH]cc(c34)C[C@H]21` [Pergolide Mesylate], the “z-score of subpopulation abundance” value is -0.28.

As to `CN(C)[C@@H]1C(=O)C(C(N)=O)=C(O)[C@@]2(O)C(=O)C3=C(O)c4c(O)cccc4[C@@](C)(O)[C@H]3[C@H](O)[C@@H]12` [Oxytetracycline (Terramycin)], the “z-score of subpopulation abundance” value stood at 1.45.

As for `CCOC(=O)Nc1ccc(NCc2ccc(F)cc2)cc1N` [Retigabine], the “z-score of subpopulation abundance” value was 1.45.

For `NC(=O)CN1CCCC1=O` [Piracetam], the “z-score of subpopulation abundance” value worked out at 1.01.

As for `N[C@@H]1C[C@H]1c1ccccc1` [Tranylcypromine (2-PCPA) HCl], the “z-score of subpopulation abundance” value was -0.67.

In the case of `CN1[C@@H]2C[C@@H](OC(=O)[C@H](CO)c3ccccc3)C[C@H]1[C@@H]1O[C@@H]12` [Scopolamine HBr trihydrate], the “z-score of subpopulation abundance” value was -0.46.

Consider `C[CH2][Hg][S]c1ccccc1C(=O)[O-].[Na+]` [Thimerosal], for which the “z-score of subpopulation abundance” value came to 7.64.

For the compound `COc1ccc(C(CN(C)C)C2(O)CCCCC2)cc1` (stereo not given) [Venlafaxine], the “z-score of subpopulation abundance” value was -1.33.

Turning to `C[N+](C)(C)CCCCCCCCCC[N+](C)(C)C` [Decamethonium Bromide], the “z-score of subpopulation abundance” value is 0.07.

On to `Oc1cccc2cccnc12` [8-Hydroxyquinoline], for which the “z-score of subpopulation abundance” value was found to be 0.93.

Consider `C=C[C@H]1CN2CC[C@H]1C[C@H]2[C@H](O)c1ccnc2ccccc12` [Cinchonidine], for which the “z-score of subpopulation abundance” value is -0.15.

Consider `C=CCN1C[C@H](C(=O)N(CCCN(C)C)C(=O)NCC)C[C@@H]2c3cccc4[nH]cc(c34)C[C@H]21` [Cabergoline], for which the “z-score of subpopulation abundance” value was -0.38.

`CC[N+](C)(CC)CCOC(=O)C(O)(c1ccccc1)c1ccccc1` [Methylbenactyzine Bromide]: the “z-score of subpopulation abundance” value was 0.06.

Take `COc1ccc2c(c1)[C@]13CCCC[C@@H]1[C@H](C2)N(C)CC3` [Dextromethorphan hydrobromide hydrate]: the “z-score of subpopulation abundance” value is 0.44.

Take `COc1ccc(C=O)cc1` [p-Anisaldehyde]: the “z-score of subpopulation abundance” value was -0.35.

For the compound `CN1C(=O)COc2c(C(=O)NC3CN4CCC3CC4)cc(Cl)cc21` (stereo not given) [Azasetron HCl], the “z-score of subpopulation abundance” value is -0.91.

Regarding `N#Cc1nn(-c2c(Cl)cc(C(F)(F)F)cc2Cl)c(N)c1[S+]([O-])C(F)(F)F` (stereo not given) [Fipronil], the “z-score of subpopulation abundance” value worked out at 0.48.

`CC(NC(C)(C)C)C(=O)c1cccc(Cl)c1` (stereo not given) [Amfebutamone (Bupropion) HCl]: the “z-score of subpopulation abundance” value is -0.63.

For the compound `COC(=O)C1=CCCN(C)C1` [Arecoline HBr], the “z-score of subpopulation abundance” value turned out to be 0.32.

Consider `CC[C@H]1[C@@H]2C[C@H]3[C@@H]4N(C)c5ccccc5[C@]45C[C@@H]([C@@H]2[C@H]5O)N3[C@@H]1O` [Ajmaline], for which the “z-score of subpopulation abundance” value was -0.87.

As for `C[C@H]1O[C@H](O[C@H]2[C@H](O)[C@@H](O)[C@@H](O)[C@H](O)[C@@H]2O)[C@@H](N)C[C@@H]1NC(=N)C(=O)O` [Kasugamycin hydrochloride], the “z-score of subpopulation abundance” value worked out at 0.49.

Regarding `CCN(C)C(=O)Oc1cccc([C@H](C)N(C)C)c1` [Rivastigmine], the “z-score of subpopulation abundance” value was -0.34.

On to `CCN(C)C(=O)Oc1cccc([C@H](C)N(C)C)c1` [Rivastigmine Tartrate], for which the “z-score of subpopulation abundance” value is -0.17.

`CNC1CC(N)C(O)C(OC2OC(CO)C(O)C3OC4(OC(C(N)CO)C(O)C(O)C4O)OC23)C1O` (stereo not given) [Hygromycin B]: the “z-score of subpopulation abundance” value is -0.88.

With `COc1ccc2c3c([nH]c2c1)C(C)=NCC3` [Harmaline], the “z-score of subpopulation abundance” value came to 2.23.

Regarding `C[N+]1(C)[C@@H]2C[C@@H](OC(=O)[C@H](CO)c3ccccc3)C[C@H]1[C@@H]1O[C@@H]12` [Methscopolamine], the “z-score of subpopulation abundance” value stood at 0.28.

As to `COc1cc2c(cc1OC)C1CC(=O)C(CC(C)C)CN1CC2` (stereo not given) [Tetrabenazine (Xenazine)], the “z-score of subpopulation abundance” value worked out at 0.02.

`C[C@@H]1O[C@@H](O[C@H]2C[C@@H](O)[C@]3(CO)[C@H]4[C@H](O)C[C@]5(C)[C@@H](C6=CC(=O)OC6)CC[C@]5(O)[C@@H]4CC[C@]3(O)C2)[C@H](O)[C@H](O)[C@H]1O` [Ouabain]: the “z-score of subpopulation abundance” value was -1.13.

Regarding `C[C@@H]1CC[C@H]2[C@@H](C)C(=O)O[C@@H]3O[C@@]4(C)CC[C@@H]1[C@]32OO4` [Artemisinin], the “z-score of subpopulation abundance” value was found to be 1.06.

In the case of `CN1[C@@H]2CC[C@H]1C[C@@H](OC(=O)C(CO)c1ccccc1)C2` (stereo not given in full) [Atropine sulfate monohydrate], the “z-score of subpopulation abundance” value was -0.43.

With `C#C[C@]1(O)C=C[C@H]2[C@@H]3CCC4=CC(=O)CC[C@@H]4[C@H]3CC[C@@]21CC` [Gestodene], the “z-score of subpopulation abundance” value was 0.25.

For `O=C(O[C@H]1C[N+]2(CCCOc3ccccc3)CCC1CC2)C(O)(c1cccs1)c1cccs1` [Aclidinium Bromide], the “z-score of subpopulation abundance” value was -0.92.

`C[N+]12CCC(CC1)C(OC(=O)C(O)(c1ccccc1)c1ccccc1)C2` (stereo not given) [Clidinium Bromide]: the “z-score of subpopulation abundance” value was -0.48.

For the compound `Oc1cc(Cl)ccc1Oc1ccc(Cl)cc1Cl` [Triclosan], the “z-score of subpopulation abundance” value was -1.93.

Take `CN[C@@H]1[C@@H](O)[C@@H](O[C@@H]2[C@@H](O)[C@H](O[C@H]3O[C@H]([C@@H](C)O)[C@@H](O)[C@H](O)[C@H]3N)[C@@H](N)C[C@H]2N)OC[C@]1(C)O` [Geneticin (G418 Sulfate)]: the “z-score of subpopulation abundance” value is -0.21.

`CCOC(=O)Nc1ccc(NCc2ccc(F)cc2)cc1N` [Retigabine 2HCl]: the “z-score of subpopulation abundance” value was 1.44.

As for `Nc1ccncc1` [4-Aminopyridine], the “z-score of subpopulation abundance” value was -0.01.

Take `CCC1=C[C@H]2CN3CCc4c([nH]c5ccccc45)[C@](C(=O)OC)(C2)[C@H]13` [Catharanthine]: the “z-score of subpopulation abundance” value is -0.99.

For `CCCCCCCCCCCCCCCC[n+]1ccccc1` [Cetylpyridinium Chloride], the “z-score of subpopulation abundance” value was 19.3.

The values are drawn from the supplement of paper PMC8975748.
